PMC7862700, “An all-to-all approach to the identification of sequence-specific readers for epigenetic DNA modifications on cytosine”

Tests used:
Test in all cases: DAPPL (digital affinity profiling via proximity ligation, sequencing); 10 mM Tris-HCl pH 7.5, 50 mM NaCl, 1 mM DTT, 4% glycerol, room temperature, 30 min; GST-TFs on glutathione beads, 16-mer random dsDNA library, 0.1% formaldehyde crosslink after washing; high values mean tight binding
Conditions in all cases: protein: recombinant; tags: N-terminal GST; dsDNA, one strand shown
FLI1 = target: T1, FLI1 (Homo sapiens, UniProt Q01543 1-452)
T1 sequence: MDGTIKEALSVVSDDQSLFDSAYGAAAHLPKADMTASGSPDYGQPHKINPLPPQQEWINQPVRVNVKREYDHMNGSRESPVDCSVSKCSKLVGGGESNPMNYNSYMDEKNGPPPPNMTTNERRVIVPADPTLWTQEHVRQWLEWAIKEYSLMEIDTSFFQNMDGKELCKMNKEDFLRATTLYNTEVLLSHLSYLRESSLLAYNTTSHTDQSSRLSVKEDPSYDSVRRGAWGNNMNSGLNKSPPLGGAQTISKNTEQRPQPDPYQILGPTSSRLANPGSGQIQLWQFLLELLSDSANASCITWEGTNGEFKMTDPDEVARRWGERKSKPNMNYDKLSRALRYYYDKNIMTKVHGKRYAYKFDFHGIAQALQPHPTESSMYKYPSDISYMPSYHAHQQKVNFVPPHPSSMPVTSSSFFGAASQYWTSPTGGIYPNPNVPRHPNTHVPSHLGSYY
Outline: (§1)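 Beads coated with glutathione captured GST-fused human transcription factors that had been expressed in yeast, and the factors were then given DNA barcodes and pooled with a tag-only sample. The pools were incubated with 200 nmole of a random double-stranded 16-mer DNA library in Tris/NaCl/DTT/glycerol buffer for 30 min at room temperature, washed, crosslinked with 0.1% formaldehyde and proximity-ligated with BsaI/T4 ligase at 37 °C for 1 h. PCR amplification and Illumina NextSeq500 sequencing came last. Binding signal is each hexamer's read frequency for a factor divided by its frequency for the tag-only sample.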

ELK1 = target: T2, ELK1 (Homo sapiens, UniProt P19419 1-428)
T2 sequence: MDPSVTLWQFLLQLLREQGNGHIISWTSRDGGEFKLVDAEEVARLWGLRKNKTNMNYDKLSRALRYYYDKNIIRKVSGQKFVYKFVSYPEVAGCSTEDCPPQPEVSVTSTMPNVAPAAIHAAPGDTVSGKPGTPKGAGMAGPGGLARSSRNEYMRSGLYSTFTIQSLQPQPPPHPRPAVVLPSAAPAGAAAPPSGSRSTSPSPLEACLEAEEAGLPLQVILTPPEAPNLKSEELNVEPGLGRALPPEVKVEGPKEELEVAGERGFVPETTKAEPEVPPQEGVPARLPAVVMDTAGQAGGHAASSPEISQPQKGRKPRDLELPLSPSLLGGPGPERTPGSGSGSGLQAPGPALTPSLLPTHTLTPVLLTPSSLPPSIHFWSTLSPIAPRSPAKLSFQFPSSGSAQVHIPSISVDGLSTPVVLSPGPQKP
Outline: as §1

GABPA = target: T3, GABPA (Homo sapiens, UniProt Q06546 1-454)
T3 sequence: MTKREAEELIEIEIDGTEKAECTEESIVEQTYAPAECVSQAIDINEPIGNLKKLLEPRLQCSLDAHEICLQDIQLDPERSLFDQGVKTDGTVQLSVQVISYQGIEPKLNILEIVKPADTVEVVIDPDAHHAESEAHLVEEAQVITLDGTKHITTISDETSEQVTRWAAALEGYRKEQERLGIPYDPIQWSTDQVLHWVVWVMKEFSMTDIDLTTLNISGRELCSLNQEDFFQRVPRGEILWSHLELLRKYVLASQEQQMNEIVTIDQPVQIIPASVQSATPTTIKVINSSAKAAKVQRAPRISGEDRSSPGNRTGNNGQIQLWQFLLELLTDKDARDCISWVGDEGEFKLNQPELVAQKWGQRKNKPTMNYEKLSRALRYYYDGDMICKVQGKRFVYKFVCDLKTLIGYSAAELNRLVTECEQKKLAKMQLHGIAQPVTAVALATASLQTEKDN
Outline: as §1

ERG = target: T4, ERG (Homo sapiens, UniProt P11308 1-479)
T4 sequence: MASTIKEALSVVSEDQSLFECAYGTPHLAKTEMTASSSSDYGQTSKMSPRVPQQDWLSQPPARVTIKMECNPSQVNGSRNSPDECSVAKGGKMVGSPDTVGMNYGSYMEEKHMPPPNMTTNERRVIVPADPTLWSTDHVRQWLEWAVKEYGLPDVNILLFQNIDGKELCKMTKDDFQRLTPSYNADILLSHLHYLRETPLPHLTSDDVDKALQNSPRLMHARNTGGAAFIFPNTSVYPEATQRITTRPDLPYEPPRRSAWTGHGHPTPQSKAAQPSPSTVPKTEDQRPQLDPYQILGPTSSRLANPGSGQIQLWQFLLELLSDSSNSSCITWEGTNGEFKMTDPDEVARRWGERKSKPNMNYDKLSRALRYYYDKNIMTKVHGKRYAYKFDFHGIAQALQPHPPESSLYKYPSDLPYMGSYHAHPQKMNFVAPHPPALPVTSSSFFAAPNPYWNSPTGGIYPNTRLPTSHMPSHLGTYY
Outline: as §1

ELF1 = ELF1 (Homo sapiens, UniProt P32519 1-619)
Outline: as §1

EHF = target: T5, EHF (Homo sapiens, UniProt Q9NZC4 1-300)
T5 sequence: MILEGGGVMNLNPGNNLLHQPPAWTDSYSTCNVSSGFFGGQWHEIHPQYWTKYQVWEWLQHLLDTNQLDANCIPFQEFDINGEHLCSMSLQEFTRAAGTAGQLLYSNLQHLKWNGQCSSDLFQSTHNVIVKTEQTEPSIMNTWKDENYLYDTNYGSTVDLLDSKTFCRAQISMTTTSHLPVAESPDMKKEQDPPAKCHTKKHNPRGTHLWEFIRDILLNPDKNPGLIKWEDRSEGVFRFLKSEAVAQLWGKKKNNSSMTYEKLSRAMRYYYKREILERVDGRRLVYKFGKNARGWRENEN
Outline: as §1

SPI1 = SPI1 (Homo sapiens, UniProt P17947 1-270)
Outline: as §1

SPIB = SPIB (Homo sapiens, UniProt Q01892 1-262)
Outline: as §1

ELK3 = target: T6, ELK3 (Homo sapiens, UniProt P41970 1-407)
T6 sequence: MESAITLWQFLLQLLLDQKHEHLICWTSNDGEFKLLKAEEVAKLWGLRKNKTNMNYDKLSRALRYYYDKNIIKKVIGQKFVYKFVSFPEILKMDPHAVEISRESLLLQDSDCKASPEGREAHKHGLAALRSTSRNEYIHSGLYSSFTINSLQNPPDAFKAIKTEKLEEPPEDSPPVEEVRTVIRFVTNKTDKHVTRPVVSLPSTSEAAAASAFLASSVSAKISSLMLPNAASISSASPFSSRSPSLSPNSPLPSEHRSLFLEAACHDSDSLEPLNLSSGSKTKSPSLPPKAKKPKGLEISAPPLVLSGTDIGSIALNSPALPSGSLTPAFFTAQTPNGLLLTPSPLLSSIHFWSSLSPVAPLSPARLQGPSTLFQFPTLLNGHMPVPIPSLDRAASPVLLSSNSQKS
Outline: as §1

Chain of ELF1 (P32519 whole entry): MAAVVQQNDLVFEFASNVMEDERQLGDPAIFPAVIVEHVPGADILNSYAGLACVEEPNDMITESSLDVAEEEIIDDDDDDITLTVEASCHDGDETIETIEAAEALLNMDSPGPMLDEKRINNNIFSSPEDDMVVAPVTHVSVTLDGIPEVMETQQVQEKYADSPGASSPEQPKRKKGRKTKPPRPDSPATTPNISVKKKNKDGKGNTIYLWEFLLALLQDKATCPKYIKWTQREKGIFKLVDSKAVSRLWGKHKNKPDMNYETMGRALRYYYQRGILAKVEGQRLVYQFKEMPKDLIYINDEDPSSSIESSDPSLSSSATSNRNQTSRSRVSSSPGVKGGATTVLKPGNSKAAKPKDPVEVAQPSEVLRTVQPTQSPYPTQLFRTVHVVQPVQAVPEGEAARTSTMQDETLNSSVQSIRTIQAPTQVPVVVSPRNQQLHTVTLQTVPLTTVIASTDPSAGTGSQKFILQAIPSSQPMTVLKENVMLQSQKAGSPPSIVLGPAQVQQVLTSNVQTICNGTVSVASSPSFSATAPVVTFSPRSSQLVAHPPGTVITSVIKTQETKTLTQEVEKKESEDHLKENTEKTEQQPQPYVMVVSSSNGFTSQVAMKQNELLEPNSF
Chain of SPIB (Q01892 whole entry): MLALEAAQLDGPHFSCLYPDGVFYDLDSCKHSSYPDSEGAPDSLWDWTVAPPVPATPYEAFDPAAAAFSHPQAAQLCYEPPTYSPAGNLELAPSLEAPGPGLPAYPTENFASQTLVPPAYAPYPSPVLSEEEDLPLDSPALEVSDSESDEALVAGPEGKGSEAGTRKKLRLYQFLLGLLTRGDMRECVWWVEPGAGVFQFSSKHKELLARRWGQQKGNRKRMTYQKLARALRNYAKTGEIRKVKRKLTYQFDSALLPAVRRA

Row | Sequence | binding signal (FLI1) | binding signal (ELK1) | binding signal (GABPA) | binding signal (ERG) | binding signal (ELF1) | binding signal (EHF) | binding signal (SPI1) | binding signal (SPIB) | binding signal (ELK3)
1 | TTGGTT | 1.51 fold enrichment (6-mer frequency, TF over GST control) | 1.38 fold enrichment (6-mer frequency, TF over GST control) | 1.45 fold enrichment (6-mer frequency, TF over GST control) | 1.37 fold enrichment (6-mer frequency, TF over GST control) | 1.39 fold enrichment (6-mer frequency, TF over GST control) | 1.4 fold enrichment (6-mer frequency, TF over GST control) | 1.43 fold enrichment (6-mer frequency, TF over GST control) | 1.47 fold enrichment (6-mer frequency, TF over GST control) | 1.43 fold enrichment (6-mer frequency, TF over GST control)
2 | CTAATT | 1.35 fold enrichment (6-mer frequency, TF over GST control) | 1.2 fold enrichment (6-mer frequency, TF over GST control) | 1.33 fold enrichment (6-mer frequency, TF over GST control) | 1.36 fold enrichment (6-mer frequency, TF over GST control) | 1.43 fold enrichment (6-mer frequency, TF over GST control) | 1.33 fold enrichment (6-mer frequency, TF over GST control) | 1.3 fold enrichment (6-mer frequency, TF over GST control) | 1.37 fold enrichment (6-mer frequency, TF over GST control) | 1.4 fold enrichment (6-mer frequency, TF over GST control)
3 | TTCAAC | 1.3 fold enrichment (6-mer frequency, TF over GST control) | 1.31 fold enrichment (6-mer frequency, TF over GST control) | 1.24 fold enrichment (6-mer frequency, TF over GST control) | 1.26 fold enrichment (6-mer frequency, TF over GST control) | 1.33 fold enrichment (6-mer frequency, TF over GST control) | 1.32 fold enrichment (6-mer frequency, TF over GST control) | 1.28 fold enrichment (6-mer frequency, TF over GST control) | 1.38 fold enrichment (6-mer frequency, TF over GST control) | 1.29 fold enrichment (6-mer frequency, TF over GST control)
4 | CCTTTT | 1.49 fold enrichment (6-mer frequency, TF over GST control) | 1.46 fold enrichment (6-mer frequency, TF over GST control) | 1.46 fold enrichment (6-mer frequency, TF over GST control) | 1.56 fold enrichment (6-mer frequency, TF over GST control) | 1.52 fold enrichment (6-mer frequency, TF over GST control) | 1.49 fold enrichment (6-mer frequency, TF over GST control) | 2.05 fold enrichment (6-mer frequency, TF over GST control) | 1.67 fold enrichment (6-mer frequency, TF over GST control) | 1.64 fold enrichment (6-mer frequency, TF over GST control)
5 | ATCTGG | 1.19 fold enrichment (6-mer frequency, TF over GST control) | 1.01 fold enrichment (6-mer frequency, TF over GST control) | 1.17 fold enrichment (6-mer frequency, TF over GST control) | 1.14 fold enrichment (6-mer frequency, TF over GST control) | 1.18 fold enrichment (6-mer frequency, TF over GST control) | 1.12 fold enrichment (6-mer frequency, TF over GST control) | 1.12 fold enrichment (6-mer frequency, TF over GST control) | 1.14 fold enrichment (6-mer frequency, TF over GST control) | 1.09 fold enrichment (6-mer frequency, TF over GST control)
6 | TTAGGG | 1.03 fold enrichment (6-mer frequency, TF over GST control) | 1.14 fold enrichment (6-mer frequency, TF over GST control) | 1.13 fold enrichment (6-mer frequency, TF over GST control) | 1.15 fold enrichment (6-mer frequency, TF over GST control) | 1.11 fold enrichment (6-mer frequency, TF over GST control) | 1.13 fold enrichment (6-mer frequency, TF over GST control) | 1.25 fold enrichment (6-mer frequency, TF over GST control) | 1.17 fold enrichment (6-mer frequency, TF over GST control) | 1.07 fold enrichment (6-mer frequency, TF over GST control)
7 | CACGTT | 1.28 fold enrichment (6-mer frequency, TF over GST control) | 1.35 fold enrichment (6-mer frequency, TF over GST control) | 1.3 fold enrichment (6-mer frequency, TF over GST control) | 1.28 fold enrichment (6-mer frequency, TF over GST control) | 1.29 fold enrichment (6-mer frequency, TF over GST control) | 1.24 fold enrichment (6-mer frequency, TF over GST control) | 1.3 fold enrichment (6-mer frequency, TF over GST control) | 1.21 fold enrichment (6-mer frequency, TF over GST control) | 1.25 fold enrichment (6-mer frequency, TF over GST control)
8 | ATCAAC | 1.12 fold enrichment (6-mer frequency, TF over GST control) | 1.19 fold enrichment (6-mer frequency, TF over GST control) | 1.19 fold enrichment (6-mer frequency, TF over GST control) | 1.07 fold enrichment (6-mer frequency, TF over GST control) | 1.13 fold enrichment (6-mer frequency, TF over GST control) | 1.12 fold enrichment (6-mer frequency, TF over GST control) | 1.08 fold enrichment (6-mer frequency, TF over GST control) | 1.1 fold enrichment (6-mer frequency, TF over GST control) | 1.21 fold enrichment (6-mer frequency, TF over GST control)
